Assay outcomes as filed in PubChem.
TDP1 cell noCPT = qHTS for Inhibitors of human tyrosyl-DNA phosphodiesterase 1 (TDP1): qHTS in cells in absence of CPT; DT40 Tdp1-/- hTDP1 cells, no CPT, ATP luminescence, 48 h; Potency, µM (doses to about 46.2 µM), for inactives: at the highest dose activity change, negative = growth inhibition, most hits filed as inhibitors; hit rate 15% among 420,000; AID 686978, 2013; also: potency is read from the fitted curve at half-maximal effect; nearly all actives have a fitted effect of over 55% in size
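No-CPT arm: Tdp1-/-;hTDP1 DT40 cells (400/well) plus compounds, incubated ≥48 hr at 37 °C. Readout CellTiter-Glo luminescence.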
Gal4-VP16 FLuc = Gal4-VP16 reporter inhibition counter-screen. hit rate 3.5% among 310,000. Drosophila S2 Gal4-VP16 UAS-luciferase, luminescence, 20 h. Potency, µM (doses to about 53.6 µM), for inactives: top-dose activity, negative = inhibition, usual class: inhibitors;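 also: Gal4-VP16 expression switched on by copper sulfate through the metallothionein promoter; potency is read from the fitted curve at half-maximal effect; nearly all actives have a fitted effect of over 50% in size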
IL1B secr inh = blocks inflammasome-driven IL-1 beta release. THP-1 LPS/ATP IL-1B secretion, AlphaLISA, 16 h; active compounds read low. activity change, % at 57.5 µM. hit rate 4.7% among 360,000; in the data active = activity change below about -50%; inconclusive = mostly about -30% to -49%
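THP-1 cells pretreated 1 hr with compounds (up to 57.5 uM final), then stimulated with LPS (250 ng/mL final) plus ATP (1.25 mM final); secreted IL-1B measured by AlphaLISA after 16 hr, decreased signal indicating inhibition.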
LDHA block = inhibitors of human lactate dehydrogenase A; P00338; purified LDHA, NADH/diaphorase-resazurin fluorescence; active compounds read low; activity change, % (values are at about 110 or 230 µM); hit rate 0.15% among 480,000; in the data active = activity change below about -30%; inconclusive = mostly about -25% to -30%;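 also: plate controls were DMSO wells for no effect and wells without enzyme for full effect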
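Enzyme activity of human lactate dehydrogenase 5 (2 nM; 0.06 mM NADH, 0.2 mM pyruvate, 5 min, RT) is measured via a resazurin/diaphorase fluorescence readout of residual NADH.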
TDP1 cell CPT = DT40-hTDP1 cell growth loss with CPT | AID 686979 | chicken DT40 Tdp1-/-;hTDP1 cells + 20 nM CPT, ATP luminescence, 48 h | Potency, µM (titrated, usually from 46.2 µM), for inactives: at the highest dose activity change, negative = growth inhibition, hits mostly inhibitors | hit rate 12% among 420,000; also: potency is read from the fitted curve at half-maximal effect; nearly all actives have a fitted effect of over 55% in size
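Chicken DT40 Tdp1-/- cells stably complemented with human TDP1 were seeded at 400 cells/well in medium containing 20 nM camptothecin, exposed to pin-transferred compounds, and grown at 37 °C for at least 48 hr. Viability was read as ATP luminescence.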
RORgamma inh = blocks mouse ROR gamma transcriptional activity; AID 2551; hit rate 5.4% among 310,000; P51450; Potency, µM (doses to about 53.6 µM), inactives show at the highest dose activity change, negative = inhibition, actives largely listed as inhibitors; Drosophila S2 Gal4-RORgamma UAS-luciferase reporter, 20 h; also: potency is read from the fitted curve at half-maximal effect; nearly all actives have a fitted effect of over 60% in size
Target sequence (P51450 whole entry, looked up, the tested form may be a part): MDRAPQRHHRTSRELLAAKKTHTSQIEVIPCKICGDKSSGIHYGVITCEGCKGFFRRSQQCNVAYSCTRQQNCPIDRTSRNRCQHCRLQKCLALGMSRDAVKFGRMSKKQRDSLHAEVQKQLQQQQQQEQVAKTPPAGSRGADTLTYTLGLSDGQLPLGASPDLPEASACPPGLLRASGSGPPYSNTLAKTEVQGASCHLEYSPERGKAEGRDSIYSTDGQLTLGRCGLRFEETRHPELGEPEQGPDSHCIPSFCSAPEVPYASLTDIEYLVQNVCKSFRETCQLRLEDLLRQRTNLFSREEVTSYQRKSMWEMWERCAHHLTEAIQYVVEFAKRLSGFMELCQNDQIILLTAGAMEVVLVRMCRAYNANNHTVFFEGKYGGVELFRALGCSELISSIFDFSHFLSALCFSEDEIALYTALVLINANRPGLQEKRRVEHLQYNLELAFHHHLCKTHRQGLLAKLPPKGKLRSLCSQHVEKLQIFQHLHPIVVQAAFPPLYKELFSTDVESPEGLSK
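Drosophila S2 cells stably expressing Gal4-DBD/mouse RORγ fusion under metallothionein promoter plus UAS-luciferase; compound 1 h, then 700 uM CuSO4 induction for 20 h at ambient temperature; inhibition read as reduced luminescence.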
Active calls of the source: *; ? = inconclusive; / = not tested or not shown; [ ] = remark or other dose. Only some compounds are listed: those with a hit (about 18% of all), similar ones and a draw of the others. Unless noted, calls follow the shape of the dose curve; as a rule, active = well fitted curve in the direction sought with a large enough effect; inconclusive = small, poorly fitted or top-dose-only effect, or another doubt; inactive = no such curve, though single readings can be large; an effect the other way counts as inactive or inconclusive. Unless noted, % is scaled to controls: 0 for no effect and ±100 for the full control effect.

SMILES	TDP1 cell noCPT	Gal4-VP16 FLuc	IL1B secr inh	LDHA block	TDP1 cell CPT	RORgamma inh
CCC(=O)N1CCc2cc(S(=O)(=O)N3CCCC3)ccc21	-11%	-2%	4	-2	-3%	-1%
CCOc1ccc(OCCC(=O)OCC(=O)Nc2cccc(S(=O)(=O)N3CCCCC3)c2)cc1	?	/	17	1	?	/
COc1ccc2c(c1)C(=O)N1[C@H]3c4cc(Cl)ccc4OC[C@@H]3[C@H](c3ccccc3)[C@]1(C)C(=O)N2	?	/	?	-10	?	/
O=C(Nc1ccc(F)cc1)C(=O)c1c[nH]c2ccccc12	/	/	/	-4	/	/
Nc1ccccc1C#Cc1ccc([N+](=O)[O-])cc1	?	/	-11	-1	-27%	/
O=C(NCCCN1CCOCC1)c1ccc2c(=O)n(-c3ccc(F)c(Cl)c3)c(=S)[nH]c2c1	?	-11%	27	-2	-5%	-2%
COc1ccccc1/C=C/c1cncc(/C=C/c2ccccc2OC)c1	13µM*	/	/	2	?	/
Cn1cc(CN2CCC(C(=O)Nc3cccc(-c4cscn4)c3)CC2)cn1	2%	-6%	28	-3	-18%	-42%
O=c1oc(=O)c2ccccc2c2ccccc12	-1%	/	9	-3	9%	/
COc1cccc(NC(=S)N2c3ccccc3CC2C)c1 (stereo unspecified)	6%	?	12	0	-24%	22µM*
Cc1ccc2c(c1)[C@H]1[C@H](CO2)[C@H](c2ccccc2)[C@]2(C)C(=O)Nc3cc(Cl)ccc3C(=O)N12	21µM*	/	-21	-7	?	/
Cc1ccsc1/C=N/Nc1nc(=O)[nH]nc1C	15µM*	10µM*	8	14	21µM*	5.6µM*
CC(C)OCCOc1ccc2oc(-c3ccco3)cc(=O)c2c1	?	?	-66*	-10	-19%	127%
CCCCC[C@@H](C)N1C[C@@H](COCc2ccccc2)Oc2cc(N3CCC[C@H]3COC)ccc2S1(=O)=O	18µM*	/	39	2	?	/
Cc1ccc(S(=O)(=O)N2CC(O)C[C@H]2C(=O)OCC(=O)Nc2ccc(N3CCCCC3)cc2)cc1C (stereo partly specified)	18µM*	/	-1	2	?	/
COc1cc(C2CC(=O)c3c([nH]c(C(=O)OCC4CCCCC4)c3C)C2)cc(OC)c1OC (stereo unspecified)	1.6µM*	/	/	4	1.3µM*	/
CCOC(=O)C(CC)/C(C)=N/NC(=O)c1ccc([N+](=O)[O-])cc1 (stereo unspecified)	-1%	?	-8	-10	?	13µM*
COc1ccc(/C=C/c2ccncc2)c2ccccc12	?	-5%	12	7	-21%	-29%
CCc1nc2c(OCc3cccc(Cl)c3)cccn2c1N(C)C(=O)C1CC1	?	/	-21	1	16µM*	/
CN(C)c1nc(/C=C(\C#N)C(N)=O)c(Cl)n1-c1ccc(F)cc1	21µM*	?	-98*	0	16µM*	-45%
CC1=C(C(=O)N2CCCCCC2)CC(CC(=O)NCc2cccc3ccccc23)C(=O)N1CCC1=CCCCC1 (stereo unspecified)	?	/	-63*	2	?	/
Cc1nc2c(C(=O)N(C)Cc3ccccc3)c[nH]n2c(=O)c1Cc1ccc(Cl)cc1	?	/	/	-4	18µM*	/
CCn1c(=O)c(C(=O)NCc2ccccn2)c(O)c2ccccc21	?	7.1µM*	-16	3	-25%	3.2µM*
CCCNc1c(NC(=O)Nc2ccc(F)cc2F)c(=O)oc2ccccc12	/	/	/	-4	/	/
COc1ccc(-c2ccoc2)cc1[C@H]1[C@H]2C=CC[C@@H](C)[C@@H]2C(=O)N1Cc1ccccc1	?	-8%	-66*	0	?	44%
O=C(CSc1nc2ccccc2s1)N/N=C/c1cc([N+](=O)[O-])ccc1O	?	?	82	10	?	5µM*
CC(=O)Oc1cccc2cc(-c3nc(-c4ccc(Cl)cc4)no3)c(=O)oc12	/	/	/	6	/	/
